Records with an inconclusive call do not appear. The source made the active and inactive calls. Unless noted, calls come from the whole dose curve.
What was measured:
[1] = Nuclear factor erythroid 2-related factor 2/antioxidant responsive element (Nrf2/ARE) small molecule agonists: qHTS cell viability counter screen in human keratinocytes (AID 1919968; active = well fitted curve in the direction sought with a large enough effect in the repeat runs; an effect the other way counts as inactive or inconclusive; note: nearly all actives have a fitted effect of over 55% in size)
Procedure, shortened: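 Cells of the KeratinoSens line were plated at 1,500 per well and left for 5 h before compound transfer from DMSO stocks. After a 23 h incubation (37 C, 5% CO2), CellTiter-Fluor was added. Signal was taken as fluorescence intensity 1 h later.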

[2] = Nuclear factor erythroid 2-related factor 2/antioxidant responsive element (Nrf2/ARE) small molecule agonists: luciferase reporter gene qHTS assay in human keratinocytes (AID 1919969); note: nearly all actives have a fitted effect of over 35% in size
[3] = biological target: Gonadotropin-releasing hormone receptor (Homo sapiens) (UniProt P30968); assay: Human gonadotropin-releasing hormone receptor (GnRHR) small molecule agonists, calcium flux assay in GnRHR-HEK293 cells (AID 1920063); note: nearly all actives have a fitted effect of over 35% in size
Procedure, shortened: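 Compounds dissolved in DMSO are pin-transferred onto dye-loaded GnRHR-HEK293 cells, which were seeded 18 h before at 37 C/5% CO2. Calcium signal is read as fluorescence intensity at 1 s intervals for 3 min.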

[4] = biological target: KiSS-1 receptor (Homo sapiens) (UniProt Q969F8); assay: Human kisspeptin (KISS1R) small molecule agonists, calcium flux assay in KISS1R-HEK293 cells (AID 1920064; active = well fitted curve in the direction sought with a large enough effect in the repeat runs; an effect the other way counts as inactive or inconclusive)
Procedure, shortened: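 Cell line: HEK293, stable human KISS1R. Dye loading 1 h at 37 C after 18 h culture. Read: kinetic fluorescence, 480/540 nm, 3 min at 1 s intervals.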

[5] = G protein-coupled receptor (GPCR) small molecule agonists, calcium flux assay: HEK293 wild type cell line counter screen (AID 1920065)
Procedure, shortened: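 Tox21 10K compounds, 15 concentrations each in triplicate, pin-transferred in DMSO onto dye-loaded cells; kinetic read at 480/540 nm for 3 min, 1 s intervals.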

[6] = p53 small molecule agonists, cell-based qHTS assay with human liver microsomes (AID 1963577);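 note: p53 response element beta-lactamase reporter cells with liver microsomes plus NADPH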
Procedure, shortened: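 p53RE-bla cells; 5 h settle, 37 C/5% CO2; cpd + HLM 0.5 mg/mL + NADPH 0.5 mg/mL (final); 16 h 37 C; LiveBLAzer 2 h RT dark; fluorescence readout.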

[7] = p53 small molecule agonists, cell-based qHTS assay with rat liver microsomes (AID 1963578)
Procedure, shortened: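 Rat liver microsome activation: microsomes 0.5 mg/mL, NADPH 0.5 mg/mL final; p53RE-bla cells, 16 h 37 C; LiveBLAzer readout, 2 h RT dark.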

[8] = p53 small molecule agonists, cell-based qHTS assay with human liver microsomes: qHTS cell viability counter screen (AID 1963579); note: nearly all actives have a fitted effect of over 45% in size
Procedure, shortened: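 Luminescent CellTiter-Glo read-out, 30 min at room temperature, gauged cytotoxicity in p53RE-bla cells exposed 16 h at 37 C to DMSO-dissolved compounds with metabolic activation by human liver microsomes and NADPH, each 0.5 mg/mL final.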

[9] = p53 small molecule agonists, cell-based qHTS assay with rat liver microsomes: qHTS cell viability counter screen (AID 1963580); note: nearly all actives have a fitted effect of over 45% in size
Procedure, shortened: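 Counter screen for cytotoxicity under metabolic activation: rat liver microsomes and NADPH, 0.5 mg/mL final each, added with compounds to p53RE-bla HCT-116 cells; 16 h at 37 C, then ATP luminescence read.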

[10] = p53 small molecule agonists, cell-based qHTS assay: qHTS cell viability counter screen (AID 1963581); note: nearly all actives have a fitted effect of over 45% in size
Procedure, shortened: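 ATP content measured by luminescence in HCT-116 p53RE-bla cells treated 16 h at 37 C, same wells as the reporter screen.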

[11] = p53 small molecule agonists, cell-based qHTS assay (AID 1963582; active = well fitted activation curve with a large enough effect in the signal ratio in the repeat runs, not every such curve was filed as active; the % refers to the signal ratio)
Procedure, shortened: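 16 h compound exposure (37 C) of p53 response element–bla cells, preceded by 5 h recovery at 37 C/5% CO2; read-out via LiveBLAzer B/G FRET substrate, 2 h RT, fluorescence intensity.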

[12] = biological target: Muscarinic acetylcholine receptor M1 (Homo sapiens) (UniProt P11229); assay: Cholinergic receptor muscarinic 1 (CHRM1) small molecule antagonists, cell-based qHTS assay (AID 1963588); note: nearly all actives have a fitted effect of over 40% in size
Procedure, shortened: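 Compounds were tested at 15 concentrations in three independent runs. Dye-loaded CHRM1-CHO cells were exposed 5 min at room temperature before stimulation by acetylcholine added at 50nM. Intracellular calcium was read kinetically on FDSS for 3 min.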

[13] = biological target: Muscarinic acetylcholine receptor M1 (Homo sapiens) (UniProt P11229); assay: Cholinergic receptor muscarinic 1 (CHRM1) small molecule agonists, cell-based qHTS assay (AID 1963589); note: nearly all actives have a fitted effect of over 35% in size
Procedure, shortened: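 Homogeneous fluorescence calcium flux, agonist mode. Human M1-expressing CHO cells; compound dosed at 15 concentrations, three independent runs; signal sampled every 1 sec.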

[14] = cAMP Responsive Elements (CRE) small molecule agonists, cell-based qHTS assay (AID 1963590)
Procedure, shortened: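 HEK 293T cells stably bearing CRE-bla were plated at 2,000 cells per well and rested 18 h. Compounds, positive controls or DMSO were added for 3 h at 37 C. LiveBLAzer B/G substrate was then loaded for 2 h at room temperature.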

[15] = cAMP Responsive Elements (CRE) small molecule antagonists, cell-based qHTS assay (AID 1963591; active = well fitted inhibition curve with a large enough effect in the signal ratio in the repeat runs, not every such curve was filed as active; the % refers to the signal ratio)
Procedure, shortened: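 First, CRE-bla HEK293T cells settled 18 h at 37 C. Next, compound and 0.25 uM final NKH477 were applied for 3 h. Last, LiveBLAzer B/G substrate was loaded for 2 h at room temperature.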

[16] = biological target: Beta-2 adrenergic receptor (Homo sapiens) (UniProt P07550); assay: Adrenergic beta2 receptor (ADRB2) small molecule antagonists, cell-based qHTS assay (AID 1963592); note: series mostly up to about 92 µM; nearly all actives have a fitted effect of over 50% in size
Procedure, shortened: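 Assay format: CHO-ADRB2 cells, 18-20hr seeding at 37C/5% CO2, then compound plus 1nM isoproterenol agonist mix for 0.5hr RT. Homogeneous time-resolved fluorescence cAMP detection after 1hr, expressed as 665/615 nm ratio.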

[17] = biological target: D(2) dopamine receptor (Homo sapiens) (UniProt P14416); assay: Dopamine D2 receptor (DRD2) small molecule agonists, cell-based qHTS assay (AID 1963594); note: nearly all actives have a fitted effect of over 35% in size
Procedure, shortened: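 HEK293 cells stably expressing DRD2 were cultured 24 h at 37 C, then given Ro20-1724 (0.1 mM final) and compounds for 10 min at room temperature. NKH477 (200nM) was then added for 30 min. cAMP was read by HTRF.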

[18] = biological target: D(2) dopamine receptor (Homo sapiens) (UniProt P14416); assay: Dopamine D2 receptor (DRD2) small molecule antagonists, cell-based qHTS assay (AID 1963595; active = well fitted inhibition curve with a large enough effect in the signal ratio in the repeat runs, with a control signal flat; the % refers to the signal ratio)
Procedure, shortened: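 HEK293 cells stably expressing DRD2 were preincubated with 0.1 mM Ro20-1724, then with compound for 10 min at room temperature. Cells were stimulated with 200 nM NKH477 plus 12 nM quinpirole for 30 min, and cAMP was read by HTRF.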

[19] = biological target: 5-hydroxytryptamine receptor 2A (Homo sapiens) (UniProt P28223); assay: 5-hydroxytryptamine receptor 2A (HTR2A) small molecule antagonists, cell-based qHTS assay (AID 1963586); note: nearly all actives have a fitted effect of over 45% in size
Procedure, shortened: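 CHO cells stably expressing human HTR2A were plated for 18 h at 37 C, then loaded with calcium dye for 1 h. Compounds were preincubated 5 min at room temperature before DOI (4 nM solution) was added. Kinetic fluorescence was read for 3 min.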

[20] = biological target: 5-hydroxytryptamine receptor 2A (Homo sapiens) (UniProt P28223); assay: 5-hydroxytryptamine receptor 2A (HTR2A) small molecule agonists, cell-based qHTS assay (AID 1963587); note: nearly all actives have a fitted effect of over 30% in size
Procedure, shortened: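 HTR2A-CHO cells, plated 18 h at 37 C/5% CO2, dye-loaded 1 h at 37 C; compounds in DMSO added by pin tool (agonist mode). Intracellular calcium flux read as kinetic fluorescence on FDSS over 2 min at 1 s intervals.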

Measured: Potency

Chain of Gonadotropin-releasing hormone receptor (Homo sapiens) (P30968 whole entry, looked up): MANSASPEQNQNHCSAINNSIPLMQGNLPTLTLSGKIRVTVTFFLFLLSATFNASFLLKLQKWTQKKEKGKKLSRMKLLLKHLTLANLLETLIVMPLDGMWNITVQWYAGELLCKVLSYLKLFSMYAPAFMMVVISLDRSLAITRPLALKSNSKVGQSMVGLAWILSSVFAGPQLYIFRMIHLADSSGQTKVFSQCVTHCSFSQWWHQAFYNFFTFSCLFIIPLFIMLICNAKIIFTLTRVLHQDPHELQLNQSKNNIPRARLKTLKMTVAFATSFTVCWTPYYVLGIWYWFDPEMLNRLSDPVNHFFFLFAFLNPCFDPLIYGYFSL
Chain of Beta-2 adrenergic receptor (Homo sapiens) (P07550 whole entry, looked up): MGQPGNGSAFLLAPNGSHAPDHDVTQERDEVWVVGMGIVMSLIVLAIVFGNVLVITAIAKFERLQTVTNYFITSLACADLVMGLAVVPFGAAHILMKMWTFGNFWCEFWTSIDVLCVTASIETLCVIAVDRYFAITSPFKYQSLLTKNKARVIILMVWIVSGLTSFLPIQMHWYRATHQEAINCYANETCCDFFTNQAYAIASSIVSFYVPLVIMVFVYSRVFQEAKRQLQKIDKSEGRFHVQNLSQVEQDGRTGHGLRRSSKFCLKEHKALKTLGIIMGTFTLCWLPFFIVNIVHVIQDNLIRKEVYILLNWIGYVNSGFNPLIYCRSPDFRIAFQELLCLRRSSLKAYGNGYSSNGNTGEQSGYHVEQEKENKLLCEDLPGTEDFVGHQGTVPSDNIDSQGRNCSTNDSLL
Chain of KiSS-1 receptor (Homo sapiens) (Q969F8 whole entry, looked up): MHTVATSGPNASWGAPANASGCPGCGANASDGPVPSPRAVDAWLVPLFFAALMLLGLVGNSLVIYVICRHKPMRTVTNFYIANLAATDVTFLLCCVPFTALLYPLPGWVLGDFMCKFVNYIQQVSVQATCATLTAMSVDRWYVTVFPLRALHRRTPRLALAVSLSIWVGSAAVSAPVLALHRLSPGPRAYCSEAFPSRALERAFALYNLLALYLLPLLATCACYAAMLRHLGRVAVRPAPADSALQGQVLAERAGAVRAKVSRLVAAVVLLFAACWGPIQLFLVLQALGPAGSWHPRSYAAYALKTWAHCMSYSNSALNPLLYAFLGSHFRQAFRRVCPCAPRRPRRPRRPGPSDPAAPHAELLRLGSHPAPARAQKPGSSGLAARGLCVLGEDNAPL
Chain of D(2) dopamine receptor (Homo sapiens) (P14416 whole entry, looked up): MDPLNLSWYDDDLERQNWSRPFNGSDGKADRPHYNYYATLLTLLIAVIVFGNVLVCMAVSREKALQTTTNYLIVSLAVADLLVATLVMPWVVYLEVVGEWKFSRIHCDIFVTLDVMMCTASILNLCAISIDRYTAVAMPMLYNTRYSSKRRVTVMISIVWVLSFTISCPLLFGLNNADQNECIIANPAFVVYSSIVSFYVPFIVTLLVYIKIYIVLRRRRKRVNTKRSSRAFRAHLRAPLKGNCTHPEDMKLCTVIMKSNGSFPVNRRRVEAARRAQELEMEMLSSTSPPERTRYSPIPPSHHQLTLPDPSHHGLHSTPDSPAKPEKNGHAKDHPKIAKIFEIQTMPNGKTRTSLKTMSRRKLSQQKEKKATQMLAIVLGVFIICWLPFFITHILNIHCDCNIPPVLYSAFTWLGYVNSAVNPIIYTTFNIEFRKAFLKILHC
Chain of Muscarinic acetylcholine receptor M1 (Homo sapiens) (P11229 whole entry, looked up): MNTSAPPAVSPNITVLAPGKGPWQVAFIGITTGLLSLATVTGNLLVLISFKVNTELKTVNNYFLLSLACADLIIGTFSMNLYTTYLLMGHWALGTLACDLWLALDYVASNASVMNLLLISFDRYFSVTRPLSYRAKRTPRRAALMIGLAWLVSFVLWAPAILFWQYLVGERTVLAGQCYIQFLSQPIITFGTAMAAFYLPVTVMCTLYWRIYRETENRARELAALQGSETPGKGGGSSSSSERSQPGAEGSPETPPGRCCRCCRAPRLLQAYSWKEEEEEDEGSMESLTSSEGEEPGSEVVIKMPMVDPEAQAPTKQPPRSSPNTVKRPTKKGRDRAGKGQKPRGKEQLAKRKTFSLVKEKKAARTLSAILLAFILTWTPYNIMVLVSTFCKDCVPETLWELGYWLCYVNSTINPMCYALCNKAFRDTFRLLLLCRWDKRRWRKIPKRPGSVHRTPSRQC
Chain of 5-hydroxytryptamine receptor 2A (Homo sapiens) (P28223 whole entry, looked up): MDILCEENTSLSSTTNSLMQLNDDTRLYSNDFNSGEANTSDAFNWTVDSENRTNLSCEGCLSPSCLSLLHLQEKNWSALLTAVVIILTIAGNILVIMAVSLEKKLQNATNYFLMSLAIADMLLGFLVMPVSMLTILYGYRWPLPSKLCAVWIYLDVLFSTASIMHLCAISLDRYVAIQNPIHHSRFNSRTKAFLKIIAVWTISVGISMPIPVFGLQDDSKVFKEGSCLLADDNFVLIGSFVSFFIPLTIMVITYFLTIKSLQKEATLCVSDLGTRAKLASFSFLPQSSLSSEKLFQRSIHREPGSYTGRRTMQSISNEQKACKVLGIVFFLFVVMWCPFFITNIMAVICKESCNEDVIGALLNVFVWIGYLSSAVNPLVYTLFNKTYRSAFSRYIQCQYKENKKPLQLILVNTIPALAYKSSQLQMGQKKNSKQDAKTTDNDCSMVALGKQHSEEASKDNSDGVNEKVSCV

COC(=O)c1ccccc1CS(=O)(=O)NC(=O)Nc1nc(OC)cc(OC)n1
not listed: [19] | [20]
inactive: all other assays above

N#CN=C(N)N
not listed: [11]
inactive: all other assays above

CCCC1COC(Cn2cncn2)(c2ccc(Cl)cc2Cl)O1 (stereo unspecified)
not listed: [11] | [14]
inactive: all other assays above

O=[N+]([O-])c1ccc(Oc2ccc(Cl)cc2Cl)cc1
not listed: [11]
inactive: all other assays above

CCC(=O)O[C@@H]1C=C2CCC3C(CCC4(C)C3CC[C@@H]4OC(=O)CC)C2CC1 (stereo partly specified)
not listed: [11]
inactive: all other assays above

CC(=O)C(Cl)Cl
not listed: [11]
inactive: all other assays above

CCC1(CC)C(=O)C=CNC1=O
not listed: [11]
inactive: all other assays above

From PubChem BioAssay (Tox21)
